# Source: PMC11062922 (Nature Chemical Biology, 2023)
# Read-outs that look alike come from different tables or passages of the source.
# Key:
# Set-up in all cases: species or system human, MV4-11 + K-562 + COLO205 + SK-N-BE2 + OVCAR-8
# CDK7 = conditions: read-out: apparent Kd, n = 1
# ERCC2 = conditions: read-out: apparent Kd, n = 1
# FER = conditions: read-out: apparent Kd, n = 1
# FLT3 = conditions: read-out: apparent Kd, n = 1
# MARK4 = conditions: read-out: apparent Kd, n = 1
# PRKAA1 = conditions: read-out: apparent Kd, n = 1
# PRKCQ = conditions: read-out: apparent Kd, n = 1
# PTK2 = conditions: read-out: apparent Kd, n = 1
# TNK2 = conditions: read-out: apparent Kd, n = 1
# DYRK1A = conditions: read-out: apparent Kd; compound concentrations: 100 nM and 1000 nM (sheet 'Samples'), CATDS: 4.9269048258553202E-2; n = 1
# LATS1 = conditions: read-out: apparent Kd, n = 1
# PLK4 = conditions: read-out: apparent Kd, n = 1
# PRKD3 = conditions: read-out: apparent Kd, n = 1
# PTK2B = conditions: read-out: apparent Kd, n = 1
# RPS6KA6 = conditions: read-out: apparent Kd, n = 1
# STK10 = conditions: read-out: apparent Kd, n = 1
# MYLK3 = conditions: read-out: apparent Kd; compound concentrations:100 nM and 1000 nM (sheet 'Samples'); n = 1
# PRKD2 = conditions: read-out: apparent Kd, n = 1
# CDKL5 = conditions: read-out: apparent Kd; compound concentrations: 100 nM and 1000 nM (sheet 'Samples'), CATDS: 1.7260547192186899E-2; n = 1
# [1] = compound concentrations:100 nM and 1000 nM (sheet 'Samples')
compound,measurement,setting,value
CN(c1ccc(NC(=O)N2CCN(CCCN3CCOCC3)CC2)cc1)c1ccnc(Nc2ccc(CS(C)(=O)=O)cc2)n1.Cl [GW830899A],potency estimated from few doses,"CDK7; compound concentrations: 100 nM and 1000 nM (sheet 'Samples'), CATDS: 3.2126813899460802E-2",560 nM
same,potency estimated from few doses,"ERCC2; compound concentrations: 100 nM and 1000 nM (sheet 'Samples'), CATDS: 3.5571834197337601E-2",471 nM
same,potency estimated from few doses,"FER; compound concentrations: 100 nM and 1000 nM (sheet 'Samples'), CATDS: 2.4500715622852599E-2",940 nM
same,potency estimated from few doses,"FLT3; compound concentrations: 100 nM and 1000 nM (sheet 'Samples'), CATDS: 9.7213478094733505E-2",119 nM
same,potency estimated from few doses,"MARK4; compound concentrations: 100 nM and 1000 nM (sheet 'Samples'), CATDS: 2.1363637318540001E-2",1290 nM
same,potency estimated from few doses,"PRKAA1; compound concentrations: 100 nM and 1000 nM (sheet 'Samples'), CATDS: 2.4895545924416802E-2",909 nM
same,potency estimated from few doses,"PRKCQ; compound concentrations: 100 nM and 1000 nM (sheet 'Samples'), CATDS: 2.35958557762035E-2",1020 nM
same,potency estimated from few doses,"PTK2; compound concentrations: 100 nM and 1000 nM (sheet 'Samples'), CATDS: 2.9725199889124199E-2",643 nM
same,potency estimated from few doses,"TNK2; compound concentrations: 100 nM and 1000 nM (sheet 'Samples'), CATDS: 3.2652944878228798E-2",544 nM
CCn1c(-c2nonc2N)nc2c(C#CC(C)(C)O)nc(OC[C@@H](N)c3ccccc3)cc21 [GSK938890A],potency estimated from few doses,DYRK1A,2060 nM
same,potency estimated from few doses,"LATS1; compound concentrations: 100 nM and 1000 nM (sheet 'Samples'), CATDS: 6.3165054409109203E-2",513 nM
Cl.Nc1c(C(=O)c2cccc(C#CCN3CCCCC3)c2)cnn1-c1ccc(F)cc1 [RO1154461-001],potency estimated from few doses,"CDK7; compound concentrations: 100 nM and 1000 nM (sheet 'Samples'), CATDS: 4.6552483673456102E-2",74.1 nM
same,potency estimated from few doses,"ERCC2; compound concentrations: 100 nM and 1000 nM (sheet 'Samples'), CATDS: 5.2130998617594002E-2",63.2 nM
same,potency estimated from few doses,"FER; compound concentrations: 100 nM and 1000 nM (sheet 'Samples'), CATDS: 4.9023130772968097E-2",68.9 nM
same,potency estimated from few doses,"LATS1; compound concentrations: 100 nM and 1000 nM (sheet 'Samples'), CATDS: 1.0207334677420601E-2",1780 nM
same,potency estimated from few doses,"MARK4; compound concentrations: 100 nM and 1000 nM (sheet 'Samples'), CATDS: 1.0984902394488599E-2",1350 nM
same,potency estimated from few doses,"PLK4; compound concentrations: 100 nM and 1000 nM (sheet 'Samples'), CATDS: 1.52727578092353E-2",534 nM
same,potency estimated from few doses,"PRKAA1; compound concentrations: 100 nM and 1000 nM (sheet 'Samples'), CATDS: 1.6696552241267201E-2",436 nM
same,potency estimated from few doses,"PRKCQ; compound concentrations: 100 nM and 1000 nM (sheet 'Samples'), CATDS: 1.06314955132201E-2",1520 nM
same,potency estimated from few doses,"PRKD3; compound concentrations: 100 nM and 1000 nM (sheet 'Samples'), CATDS: 9.8039284052072601E-3",2110 nM
same,potency estimated from few doses,"PTK2B; compound concentrations: 100 nM and 1000 nM (sheet 'Samples'), CATDS: 4.70772148713983E-2",72.9 nM
same,potency estimated from few doses,"PTK2; compound concentrations: 100 nM and 1000 nM (sheet 'Samples'), CATDS: 1.89593095974224E-2",333 nM
same,potency estimated from few doses,"RPS6KA6; compound concentrations: 100 nM and 1000 nM (sheet 'Samples'), CATDS: 1.98632860807328E-2",303 nM
same,potency estimated from few doses,"STK10; compound concentrations: 100 nM and 1000 nM (sheet 'Samples'), CATDS: 1.0028252220669101E-2",1910 nM
same,potency estimated from few doses,"TNK2; compound concentrations: 100 nM and 1000 nM (sheet 'Samples'), CATDS: 5.6879237534392203E-2",56.1 nM
CNC(=O)c1ccccc1Nc1nc(Nc2ccc(N3CCOCC3)cc2)ncc1Cl.Cl [GSK1576028A],potency estimated from few doses,FER; [1],484 nM
same,potency estimated from few doses,FLT3; [1],616 nM
same,potency estimated from few doses,LATS1; [1],132 nM
same,potency estimated from few doses,MARK4; [1],1370 nM
same,potency estimated from few doses,MYLK3,786 nM
same,potency estimated from few doses,PLK4; [1],13.4 nM
same,potency estimated from few doses,PRKAA1; [1],629 nM
same,potency estimated from few doses,PTK2B; [1],41.8 nM
same,potency estimated from few doses,PTK2; [1],8.08 nM
same,potency estimated from few doses,STK10; [1],681 nM
same,potency estimated from few doses,TNK2; [1],731 nM
CN(C)CC(O)COc1ccc(Nc2nccc(-c3cnn4nc(N5CCOCC5)ccc34)n2)cc1 (stereo not drawn) [GW767488X],potency estimated from few doses,PRKD2; [1],28.7 nM
same,potency estimated from few doses,PRKD3; [1],44.8 nM
CC(=O)N[C@@H](Cc1ccc(OP(=O)(O)O)cc1)C(=O)N[C@H]1CCC(=O)N2CCC[C@@H](C(=O)NCc3ccc(Cl)cc3)N2C1=O [RO0325308-000],potency estimated from few doses,CDK7; [1],49.9 nM
same,potency estimated from few doses,ERCC2; [1],39.4 nM
same,potency estimated from few doses,FER; [1],59.5 nM
same,potency estimated from few doses,PLK4; [1],637 nM
same,potency estimated from few doses,PRKAA1; [1],801 nM
same,potency estimated from few doses,PRKCQ; [1],785 nM
same,potency estimated from few doses,PTK2B; [1],367 nM
same,potency estimated from few doses,PTK2; [1],652 nM
same,potency estimated from few doses,RPS6KA6; [1],620 nM
same,potency estimated from few doses,TNK2; [1],51.7 nM
Cc1ccccc1-n1ncc(C(=O)c2ccccc2)c1N [RO1151248-000],potency estimated from few doses,"CDK7; compound concentrations: 100 nM and 1000 nM (sheet 'Samples'), CATDS: 3.2970650229379797E-2",492 nM
same,potency estimated from few doses,CDKL5,2240 nM
same,potency estimated from few doses,"ERCC2; compound concentrations: 100 nM and 1000 nM (sheet 'Samples'), CATDS: 3.4220969225155197E-2",462 nM
same,potency estimated from few doses,"FER; compound concentrations: 100 nM and 1000 nM (sheet 'Samples'), CATDS: 3.2819446415030699E-2",496 nM
same,potency estimated from few doses,"PLK4; compound concentrations: 100 nM and 1000 nM (sheet 'Samples'), CATDS: 2.3524551530655802E-2",946 nM
same,potency estimated from few doses,"PRKAA1; compound concentrations: 100 nM and 1000 nM (sheet 'Samples'), CATDS: 2.2348662654876499E-2",1060 nM
same,potency estimated from few doses,"PRKCQ; compound concentrations: 100 nM and 1000 nM (sheet 'Samples'), CATDS: 1.77818646264679E-2",2020 nM
same,potency estimated from few doses,"PTK2B; compound concentrations: 100 nM and 1000 nM (sheet 'Samples'), CATDS: 3.03657064915384E-2",568 nM
same,potency estimated from few doses,"PTK2; compound concentrations: 100 nM and 1000 nM (sheet 'Samples'), CATDS: 2.47359073742957E-2",848 nM
same,potency estimated from few doses,"RPS6KA6; compound concentrations: 100 nM and 1000 nM (sheet 'Samples'), CATDS: 3.3090095643126802E-2",489 nM
same,potency estimated from few doses,"TNK2; compound concentrations: 100 nM and 1000 nM (sheet 'Samples'), CATDS: 3.5082928227748202E-2",443 nM
CCN(CC)Cc1ccc(Nc2nccc(-c3cnn4ncccc34)n2)cc1 [GW780056X],potency estimated from few doses,"CDK7; compound concentrations: 100 nM and 1000 nM (sheet 'Samples'), CATDS: 2.0395381874141399E-2",1240 nM
same,potency estimated from few doses,"FLT3; compound concentrations: 100 nM and 1000 nM (sheet 'Samples'), CATDS: 9.2784316233310501E-2",48.8 nM
same,potency estimated from few doses,"PRKD2; compound concentrations: 100 nM and 1000 nM (sheet 'Samples'), CATDS: 2.64855086193518E-2",580 nM
same,potency estimated from few doses,"PRKD3; compound concentrations: 100 nM and 1000 nM (sheet 'Samples'), CATDS: 3.09987339896893E-2",398 nM
